# Compound activity from PubChem.
# A selection: hits, their analogues and other compounds. The true share with any hit is near 5.9%.
# KB-3-1 tox: KB-3-1 parental cell cytotoxicity | KB-3-1 viability, CellTiter-Glo ATP luminescence, 72 h | 400,000 compounds, 1.4% hits | AID 1347075 | Potency, µM (series often up to 46.1 µM), usual class: cytotoxic; note: % is set by controls: 0 for no effect and ±100 for the full control effect; nearly all actives have a fitted effect of over 60% in size
#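 Viability of parental KB-3-1 cells, measured by CellTiter-Glo luminescence, followed a 72 h incubation at 37 °C with pinned compounds in phenol-red-free DMEM containing 10% FBS.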
# KB-V1 MDR tox: KB-V1 MDR subline cytotoxicity; Potency, µM (highest dose often 46.1 µM), usual class: cytotoxic; 400,000 compounds, 3.4% hits; KB-V1 MDR cells viability, CellTiter-Glo, 72 h; note: % is set by controls: 0 for no effect and ±100 for the full control effect; nearly all actives have a fitted effect of over 60% in size
#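 Drug-selected KB-V1 cells, grown in DMEM lacking phenol red with 10% FBS, receive compound titrations; after three days at 37 degrees C, surviving cell ATP is quantified by CellTiter-Glo luminescence and responses normalized and curve-fitted.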
# HepG2 viability: counter-screen for TGF-b inhibitors: cytotoxicity in HepG2 cells; Potency, µM (highest dose often 46.1 µM), for the others: at the top dose activity change, negative = cytotoxicity, usual class: cytotoxic; 410,000 compounds, 0.76% hits; AID 588856; HepG2 CAGA-GFP viability, ATP luminescence, 18 h
#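 CellTiter-Glo luminescence gave cytotoxicity after 18 hours at 37 degrees C. The cells were HepG2 CAGA-GFP in 1% FBS DMEM, stimulated with 500 pg/mL TGF-beta after compound addition. %Activity was normalised to no-cell wells (complete cell-killing) and DMSO (no toxicity), and curves were fitted and classified.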
# TGFb SMAD3 inh: TGF-b pathway inhibition; HepG2 CAGA-GFP TGF-b/SMAD3 reporter, GFP fluorescence, 18 h; TGF-beta stimulated, 500 pg/mL final; Potency, µM (highest dose often 46.1 µM), for the others: at the top dose activity, negative = inhibition, most hits filed as inhibitors; 410,000 compounds, 1.2% hits; AID 588855; note: % is set by controls: 0 for no effect and ±100 for the full control effect; nearly all actives have a fitted effect of over 65% in size
#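 Inhibition was scored as loss of TGF-beta-induced (500 pg/mL final, 18 hours, 37 degrees C) GFP in HEPG2 cells carrying a CAGA-GFP reporter, in DMEM with 1% FBS. Well GFP was summed per cell; Activity was normalised to unstimulated and stimulated DMSO wells, then concentration-response fitting.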
# ATXN viability: viability counter-screen for ATXN expression inhibitors; S2 cells (HEK-293 line with an ATXN2-luciferase reporter) viability, CellTiter-Fluor protease fluorescence, 24 h; Potency, µM (titrated, usually from 56.7 µM), most hits filed as cytotoxic; 400,000 compounds, 0.49% hits; AID 651635; note: nearly all actives have a fitted effect of over 40% in size
# ATXN2 expr inh: reduces ATXN2 reporter expression in HEK-293 cells; Potency, µM (doses to about 57 µM), without a hit: at the highest dose activity change, negative = inhibition, hits mostly inhibitors; 360,000 compounds, 0.72% hits; HEK-293 ATXN2-luciferase reporter, luminescence, 24 h; note: % is set by controls: 0 for no effect and ±100 for the full control effect; nearly all actives have a fitted effect of over 55% in size
#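 ATXN2-luciferase reporter cells (luciferase flanked by upstream and downstream ATXN2 gene portions) were treated 24 h at 37 °C with compounds at up to 57 uM. SteadyGlo luminescence gave expression; GF-AFC fluorescence gave viability.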
# An asterisk follows results filed as active; i = inactive; ? = inconclusive; . = not tested or not shown; ! = not confirmed by another sample. Calls come from the whole dose curve; as a rule, active = well fitted curve in the direction sought with a large enough effect; inconclusive = small, poorly fitted or top-dose-only effect, or another doubt; inactive = no such curve, though single readings can be large; an effect the other way counts as inactive or inconclusive. Potency is the fitted concentration of half-maximal effect.
SMILES,KB-3-1 tox,KB-V1 MDR tox,HepG2 viability,TGFb SMAD3 inh,ATXN viability,ATXN2 expr inh
OCCNCc1cc(Br)ccc1OCc1ccccc1,i,15µM*,-11%,6%,i,-21%
O=C(O)CCn1cnc2onc(-c3ccccc3Cl)c2c1=O,i,i,-7%,6%,i,1%
CCCCOc1cccc(OCC(=O)Nc2nc3ccccc3[nH]2)c1,i,?,13µM*,14µM*,i,-17%
O=C(O)c1ccc(O)c2ncc(N3CCOCC3)cc12,.,.,.,.,.,-8%
Cc1c(N/N=C(\C#N)C(=O)c2ccc(Cl)cc2)c(=O)n(-c2ccccc2)n1C,3.3µM*,i,3%,?,?,7.9µM*
CC(=O)Nc1sc2c(c1-c1nc3ccccc3s1)CNC2,.,.,.,.,.,22µM*
OC(CNCCc1ccc(Cl)cc1)COc1cc(Cl)ccc1Cl (stereo not given),?,i,-105%,16µM*,?,?
CCN1C[C@@H]2[C@@H]3C(=O)N(Cc4ccccc4)C(=O)[C@@H]3[C@](CC)(C1=O)N2C(=O)c1ccc(Cl)c(Cl)c1,i,i,-8%,-29%,i,?
CCS(=O)(=O)N1CCCC(C(=O)NCCOC)C1 (stereo not given),i,i,3%,2%,i,13%
CCN(CC)S(=O)(=O)c1cccc(-c2n[nH]c(=S)n2C)c1,i,?,5%,-2%,i,-9%
COc1ccccc1NC(=O)C1CCCCN1S(=O)(=O)c1ccc(F)cc1 (stereo not given),i,5.2µM*,-4%,0%,i,-9%
Cc1c(C(=O)NC(C)(C)C)sc2ncnc(NCCN(C)C)c12,.,.,.,.,i,.
CC(C)C(=O)NC(c1ccc(Cl)cc1Cl)c1ccc2cccnc2c1O (stereo not given),i,i,-31%,?,?,.
COc1cc(N2CCC(C(N)=O)CC2)ccc1Nc1nc(N)c(Cl)c(Nc2ccccc2S(=O)(=O)C(C)C)n1,.,.,.,.,.,-15%
Cn1c(=O)c(C(=O)Nc2ccccn2)c(O)c2ccccc21,18µM*,2.3µM*,-24%,-3%,?,-35%
O=C(NNC(=S)NC1CCCCC1)c1cccc(S(=O)(=O)Nc2ccccc2Cl)c1,?,21µM*,2%,-20%,i,1%
CCN(CC)c1ccc(NC2=C(Cl)C(=O)c3ccccc3C2=O)cc1,?,?,-50%,?,10µM*,20µM*
CN(C)c1cc(-c2ccccc2)nc(-c2ccccc2)n1,i,i,3%,0%,i,1%
COc1ccc(OC)c(Nc2cc(C)nc3ccc(C)cc23)c1,7.3µM*,5.2µM*,-1%,?,?,?
COc1ccc(CCNC(=O)CCCn2c(=O)c3ccccc3n(CC(=O)Nc3ccc(C)cc3Cl)c2=O)cc1OC,i,i,-64%,?,.,-3%
Cc1ccc(CS(=O)(=O)c2ncc(Cl)c(C(=O)Nc3nc4ccc(F)cc4s3)n2)cc1,i,i,-40%,?,?,-26%
O=C(C[n+]1ccccc1Cl)c1cccc([N+](=O)[O-])c1,i,i,-46%,-29%,.,.
C[C@@H]1CCC(=O)N(CC[C@H](Sc2ccccc2)c2ccccc2)CC1,i,?,-2%,18µM*!,?,-7%
